PubChem BioAssay AID1053119 (Broad Institute, 2014)
Measured potencies and affinities stand elsewhere. Records with an inconclusive call do not appear. Active and inactive are the calls of the source.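 Rule for the calls: active = signal loss from cell killing with fitted potency at or below twice the top valid dose; inconclusive = flat drop of 30 to 70%, or unreliable curve fit; inactive = opposite direction, flat within 30%, or weaker potency.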

Assay: A549 cell cytotoxicity, dose response, cytotoxicity control, cherry-picks, 26 µM top dose (AID 1053119)
Conditions: A549 viability, CellTiter-Glo ATP luminescence, 72 h; series mostly up to 26 µM

Question: Which outcome does the source give for `O=C(c1cccnc1)N1C[C@H]2[C@@H](c3ccccc31)[C@H](CO)N2CC1CCCC1` here?
Answer: inactive

Question: Which outcome does the source give for `C[C@H]1CN([C@@H](C)CO)C(=O)c2cc(-c3ccccc3)cnc2O[C@H]1CN(C)Cc1ccccc1` here?
Answer: inactive

Question: With `CN(C)c1ccc(-c2ccnc3c2CC(C)(C(=O)NCC2CC2)O3)cc1` (centres undefined) as the compound, how does the outcome read?
Answer: inactive

Question: For `C[C@H](CO)N1C[C@H](C)[C@@H](CN(C)C(=O)c2cccc(F)c2)Oc2ncc(-c3ccccc3)cc2C1=O`, which outcome is on record?
Answer: inactive

Question: For `COc1cccc(CNC(=O)CCc2nnc3ccc(NCCCN4CCCC4=O)nn23)c1`, which outcome is on record?
Answer: inactive

Question: For `CN1c2ccc(-c3ccccc3)cc2[C@@H]2[C@@H](CCN2C(=O)CN2CCOCC2)[C@H]1CO`, which outcome is on record?
Answer: inactive

Question: Which outcome does the source give for `O=C(c1cccnc1)N1C[C@H]2[C@@H](c3ccccc31)[C@@H](CO)N2CC1CCCC1` here?
Answer: inactive

Question: For `C[C@H](CO)N1C[C@H](C)[C@H](CN(C)C)Oc2cc(C#C[C@@H](C)O)ccc2S1(=O)=O`, which outcome is on record?
Answer: inactive

Question: For `CC(NC(=O)CSc1ccc(S(=O)(=O)N2CCOCC2)cn1)c1ccc(Cl)cc1Cl` (centres undefined), which outcome is on record?
Answer: inactive

Question: For `C[C@@H]1CN([C@@H](C)CO)C(=O)c2cc(NC(=O)C3CCCCC3)ccc2O[C@@H]1CN(C)Cc1ccc(-c2ccccc2)cc1`, which outcome is on record?
Answer: inactive

Question: With `Cn1cnc(S(=O)(=O)N2CCN(c3ccccc3)CC2)c1` as the compound, how does the outcome read?
Answer: inactive

Question: With `Cc1ccc(NC(=O)COC(=O)c2cc(Cl)ccc2[N+](=O)[O-])c(C)c1` as the compound, how does the outcome read?
Answer: inactive

Question: With `CCOC(=O)c1cnc(SCc2nc(N)nc(Nc3ccc(OC)cc3)n2)nc1N` as the compound, how does the outcome read?
Answer: inactive

Question: With `Cc1ccc(CS(=O)Cc2ccc(C(=O)NC3CCCC(C)C3C)o2)cc1` (centres undefined) as the compound, how does the outcome read?
Answer: inactive
